Source: PubChem (National Center for Advancing Translational Sciences (NCATS))
An excerpt weighted towards active compounds, which were near 8.6% of everything screened.
MARV entry inh = qHTS for Inhibitors of binding or entry into cells for Marburg Virus; hit rate 6.5% among 18,000; Potency, µM (series often up to 49.2 µM), for inactives: at the highest dose activity change, negative = inhibition, hits mostly inhibitors; Marburg virus pseudotype entry/binding inhibition, cell-based
Lassa entry = qHTS for Inhibitors of binding or entry into cells for Lassa Virus | Lassa virus pseudotyped entry inhibition, cell-based qHTS | Potency, µM (series often up to 49.2 µM), for the others: at the highest dose activity change, negative = inhibition, actives largely listed as inhibitors | hit rate 4.1% among 18,000 | AID 720533, 2013
Active calls of the source: *; ! = not active in a repeat; [ ] = remark or other dose. The call rests on the fitted dose curve; tested in HEK293 cells. On the % scale 0 is the no-effect control and ±100 the full control effect; potency means the concentration at half of the fitted maximal effect.

Results for CCn1cc(CN2CCOc3ccc(C(O)C4CCCCC4)cc3C2)c(C)n1 (stereo not drawn) ?
MARV entry inh: -13%; Lassa entry: 10%

What do the screens show for `CCCCCCCCCC=C[C@@H]1C[C@H]2C=CCO[P@@](=O)(O1)O2`?
MARV entry inh: 12%; Lassa entry: -4%

What do the screens show for `Cc1ncc2c(c1CNC(=O)c1ccc3c(c1)OCO3)CCN(C(=O)c1cccc(-n3cccn3)c1)C2`?
MARV entry inh: -7%; Lassa entry: -18%

How did C=CCN=C1NC(CCc2ccccc2)C(C(=O)OC)=C(C)N1CC (stereo not drawn) do in these assays?
MARV entry inh: inconclusive; Lassa entry: -13%[8.59 µM]

How did COc1cc(C(=O)OCCCN2CCCN(CCCOC(=O)c3cc(OC)c(OC)c(OC)c3)CC2)cc(OC)c1OC do in these assays?
MARV entry inh: 7.1µM*; Lassa entry: inconclusive

What do the screens show for `CNC(=O)[C@@H]1C[C@@H](NCc2cccc(Oc3ccccc3)c2)CN1C(C)C`?
MARV entry inh: 10µM*; Lassa entry: 3%

How did CC(=O)C1=C(C)N(Cc2ccccc2)C(=O)NC1c1cccc(C(F)(F)F)c1 (stereo not drawn) do in these assays?
MARV entry inh: -7%[8.59 µM]; Lassa entry: 19%[8.59 µM]

What do the screens show for `COC(=O)CC=C[C@@H](C)[C@@H](C=NOC[C@@H](O)COCc1ccco1)NS(=O)(=O)c1ccc(C)cc1`?
MARV entry inh: 21%[8.59 µM]; Lassa entry: -16%[8.59 µM]

What do the screens show for `CC[C@H](C)[C@H](NC(=O)[C@H](C)NC(=O)[C@H](Cc1cnc[nH]1)NC(=O)[C@@H]1CCCN1C(=O)CNC(=O)[C@H](CC(C)C)NC(=O)[C@H](CC(C)C)NC(=O)[C@H](Cc1ccc(O)cc1)NC(=O)CNC(=O)[C@H](C)NC(=O)[C@H](CO)NC(=O)[C@H](CC(N)=O)NC(=O)[C@H](CC(C)C)NC(=O)[C@@H](NC(=O)[C@H](Cc1c[nH]c2ccccc12)NC(=O)CN)[C@@H](C)O)C(=O)O`?
MARV entry inh: 13%; Lassa entry: -10%

What do the screens show for `CCOC(=O)CNC(=O)O[C@@H]1Cc2cc(OC)ccc2O[C@H]1c1cccc(OC)c1`?
MARV entry inh: 34%; Lassa entry: 7%

Results for COC(=O)C1=C(C)NC(C)=C(C(=O)OC(C)(C)CN(C)CCC(c2ccccc2)c2ccccc2)C1c1cccc([N+](=O)[O-])c1 (stereo not drawn) ?
MARV entry inh: inconclusive; Lassa entry: 13µM*

What do the screens show for `N#C/C(=C\c1ccc(O)c(O)c1)C(=O)NCCCNC(=O)/C(C#N)=C/c1ccc(O)c(O)c1`?
MARV entry inh: -31%; Lassa entry: -21%

Results for CC(C)=CCN1C(=O)C2(CC(C)=C[C@@H](C)O2)c2c(Br)cccc21 (stereo partly drawn) ?
MARV entry inh: 11%[8.59 µM]; Lassa entry: -13%[8.59 µM]

What do the screens show for `CN1[C@@H]2CC[C@H]1CC(OC(c1ccccc1)c1ccccc1)C2` (stereo partly drawn)?
MARV entry inh: 13µM*; Lassa entry: 14µM*

Results for S=c1nc[nH]c2nc[nH]c12 ?
MARV entry inh: 13µM*; Lassa entry: 14µM*

Results for Cc1c(C(=O)NCCc2cccnc2)cnn1-c1nccc(-c2ccccc2F)n1 ?
MARV entry inh: 37%; Lassa entry: -5%

What do the screens show for `COC(=O)c1cc2c(s1)-c1ccccc1OC2`?
MARV entry inh: 33%; Lassa entry: 2%

Results for O=C(C=Cc1ccccc1)Nc1cccc(C(=O)NC2CC2)c1 ?
MARV entry inh: 115%; Lassa entry: 43%

What do the screens show for `O=C1[C@H]2[C@@H]3[C@@H](O)[C@H](O)CC(=NOCc4ccccc4)[C@@H]3CC[C@H]2C(=O)N1c1ccc(F)cc1F`?
MARV entry inh: -9%[8.59 µM]; Lassa entry: 3%[8.59 µM]

What do the screens show for `COc1cccc(CO[C@H]2C=C[C@@H](c3ccccc3)O[C@H]2CBr)c1`?
MARV entry inh: 31%[8.59 µM]; Lassa entry: 24%[8.59 µM]

How did N[C@H](C(=O)O)[C@@H](O)c1ccc(O)c(O)c1 do in these assays?
MARV entry inh: 1.3µM*; Lassa entry: inconclusive
